Each structure is given as a SMILES string. Results filed as inconclusive are left out. Calls of active or inactive are those of the source. Calls follow the shape of the dose curve; as a rule, active = well fitted curve in the direction sought with a large enough effect in the signal ratio; inconclusive = small, poorly fitted or top-dose-only effect, or effect the other way, or a change in a side signal; inactive = no such curve, though single readings can be large or run the other way; the % refers to the signal ratio.

The nature of this assay: qHTS Assay for Modulators of Human Peripheral Myelin Protein 22 (PMP22) Expression/Activity (AID 1967). Conditions: Cell-based PMP22 reporter, dual-color luciferase ratio, 0% = compound-free control cells, mouse Pmp22 promoter in mouse Schwann cells; series mostly up to 115 µM. The text has this:
Charcot-Marie-Tooth-Association [CMTA]
NIH Chemical Genomics Center [NCGC]
Charcot-Marie-Tooth (CMT) disease was first characterized by Jean-Martin Charcot and Pierre Marie in France and, independently, by Howard Henry Tooth in England in 1886. CMT is one of the most common inherited neurological diseases, affecting about 125,000 Americans. […] The most common cause of CMT is known as CMT1A, and is caused by a duplication of the PMP22 gene, leading to over-expression of this protein. PMP22 is a glycosylated intrinsic membrane protein accounting for 2-5% of the myelin protein content and over-expression leads to demyelination and subsequently axonal loss.
A cell-based assay for PMP22 expression modulation was developed by Drs. Ned Mantei and Ueli Suter on behalf of the CMTA. This assay employs a mouse Schwann cell line, MSC80 (Boutry et al., 1992), that was engineered to have the mouse Pmp22 promoter driving expression of a green light-emitting click beetle luciferase (CBG68; Chroma-Gl developed by Promega Corp). A red light-emitting click beetle luciferase (CBR; developed by Promega Corp: CBG68 and CBR differ by only a few amino acids within the D-luciferin binding pocket) under control of the EF-alpha promoter is also stably expressed in the same cells for use as an internal control for nonspecific promoter- or reporter-based effects.
NCGC Assay Protocol Summary:
Cells were seeded in white solid 1536-well plates at between 500-750 cells/4uL in DMEM medium containing 10% FBS, w/o phenol red. After overnight incubation at 37 degree Celsius/5% C02, 23 nL of compounds or DMSO were delivered to each well using a pin tool, followed by 24h-incubation at 37 degree Celsius/5% C02. Then 4 uL Chroma-Glo luminescent substrate mix (Promega) was added to each well. Luminescence was measured on a ViewLux plate reader (Perkin Elmer) using a 540/25 nm filter for green luminescence and a 618/8 nm filter for red luminescence. The green and red luminescent signals were corrected for red and green luminescence filter overlap using filter calibration constants (determined using control cell lines expressing either the green or red CBLuc reporters using the procedures given in Davis et al., 2007). The %Activity was determined from the ratio of corrected green/red luminescent values. Green luminescent and ratio %Activity was determined by normalizing to the signal between of untreated cells (0% Activity)
Keywords: luminescence, PMP22, CMT1A, NCGC, CMTA, qHTS
Concentration-response curves were fitted to the signals arising from the green luminescence (PMP22 promoter driven expression) and the red luminescence (control promoter) as well as the calculated ratio. The concentration-effect curves were then classified based on curve quality (r2), response magnitude and degree of measured activity.
For orientation: qHTS replaces the single test concentration by a dilution series.
Turning to `CCC(=O)N1CCN(C(=O)c2ccccc2)CC1`, the result was inactive. For `N=C(N)SCCN` the value was “inactive”; for `O=C(O)C1CN(CCCP(=O)(O)O)CCN1` (stereo not given), “inactive”; for `C=CCn1c(=O)c2c(nc(-c3ccc(S(=O)(=O)O)cc3)n2C)n(C)c1=O`, “inactive”.

Take `NC1CCN(O)C1=O` (stereo not given): the result was inactive. For the molecule `COC(=O)C(C)(N)Cc1ccc(O)cc1` (stereo not given), the outcome was inactive. As for `COCc1nc2c([nH]1)c(=O)n(C)c(=O)n2CC(C)C`, the result was inactive. Consider `COc1ccc2c(c1)c(CC(=O)O)c(C)n2C(=O)c1ccccc1`, for which the result was inactive. The result for `CC(N)(C(=O)O)c1ccc(C(=O)O)cc1` (stereo not given) reads “inactive”. The result for `C[C@@]1(C2CCCC2)Cc2cc(OCC(=O)O)c(Cl)c(Cl)c2C1=O` reads “inactive”; that for `O=C(O)C1=CCCNC1`, “inactive”. In the case of `NC1(C(=O)O)CCc2cc(C(=O)O)ccc21` (stereo not given), the result was inactive. With `CC[N+](CC)(CC)CC(=O)Nc1c(C)cccc1C`, the outcome was inactive.

Regarding `CCCCCCCCCCC/C=C\C(C)(C)/C=C\CCCC(=O)O`, the result was inactive. With `Cc1cccc(C)c1OCC(N)C(C)C` (stereo not given), the outcome was inactive. Regarding `CCCn1c(=O)c2[nH]c(-c3ccc(S(=O)(=O)O)cc3)nc2n(CCC)c1=O`, the result was inactive.

For the molecule `Nn1nnc2ccccc21`, the outcome was inactive. The result for `Oc1cc2c(cc1O)C(c1ccccc1)CNCC2` (stereo not given) reads “inactive”; that for `O=C(O)C1=CCNCC1`, “inactive”. The result for `CCCCCCCCCCCCCCC[C@H](O)[C@H](N)CO` reads “inactive”; that for `Cc1ccc2c(c1)C(N1CCN(C)CC1)=Nc1cccnc1N2`, “inactive”. For `C[C@H](O)C(=O)C1=Nc2c(nc(N)[nH]c2=O)NC1` the value was “inactive”; for `CC(C)(C)NCC(O)COc1cccc2[nH]c(=O)[nH]c12` (stereo not given), “inactive”. Consider `CCCC[C@@]1(C2CCCC2)Cc2cc(OCC(=O)O)c(Cl)c(Cl)c2C1=O`, for which the outcome was inactive.

Consider `C[C@@H](NCCc1ccc(O)cc1)[C@@H](O)c1ccc(O)cc1`, for which the result was inactive. The result for `CC(=O)C(C)=O` reads “inactive”; that for `CCCc1c(OCCCOc2ccc(OCC(=O)O)cc2)ccc(C(C)=O)c1O`, “inactive”. The result for `OCC1NCC(O)C(O)C1O` (stereo not given) reads “inactive”. On to `O=C(O)c1cc2cc(F)ccc2[nH]1`, for which the result was inactive. As to `COC1(C2=NCCN2)COc2ccccc2O1` (stereo not given), the outcome was inactive.

As to `NC(C(=O)N[C@@H]1C(=O)N2C(C(=O)O)=C(Cl)CS[C@H]12)c1ccccc1` (stereo not given in full), the outcome was inactive. For `CNc1cc(NS(=O)(=O)c2ccc(N)cc2)nc(NC)n1` the value was “inactive”; for `CC(C)C[C@H](NC(=O)C1OC1C(=O)O)C(=O)NCCCCN=C(N)N` (stereo not given in full), “inactive”. The result for `O=C(O)C1CCCNC1` (stereo not given) reads “inactive”; that for `COc1cc([C@@H]2c3cc4c(cc3[C@H](O)C3COC(=O)[C@@H]32)OCO4)cc(OC)c1OC` (stereo not given in full), “inactive”; that for `CC(=O)N[C@@H](Cc1c[nH]c2ccccc12)C(=O)OCc1cc(C(F)(F)F)cc(C(F)(F)F)c1`, “inactive”.

For the molecule `CO/N=C(\C(=O)N[C@@H]1C(=O)N2C(C(=O)O)=C(CSc3nc(=O)c(O)nn3C)CSC12)c1csc(N)n1` (stereo not given in full), the result was inactive. In the case of `OC[C@H]1O[C@@H](n2cnc3cncnc32)[C@H](O)[C@@H]1O`, the result was inactive. With `N=C(N)c1ccc(N)cc1`, the result was inactive.

Turning to `N[C@@H](CS(=O)O)C(=O)O`, the result was inactive.

Source of the values: PubChem BioAssay (NCATS).
